Bioassay records deposited in PubChem by University of Kansas High Throughput Screening Laboratory.
mHTT-CaM PPI inh = disrupts binding of mutant huntingtin to calmodulin. hit rate 3.6% among 190,000. AlphaScreen His-mHTT/GST-CaM binding, luminescence. AID 1671202. inhibition, % at 15 µM;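 note: 0% = both proteins with DMSO and 100% = one protein alone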
Target sequence (P42858 whole entry, looked up, stated change not applied): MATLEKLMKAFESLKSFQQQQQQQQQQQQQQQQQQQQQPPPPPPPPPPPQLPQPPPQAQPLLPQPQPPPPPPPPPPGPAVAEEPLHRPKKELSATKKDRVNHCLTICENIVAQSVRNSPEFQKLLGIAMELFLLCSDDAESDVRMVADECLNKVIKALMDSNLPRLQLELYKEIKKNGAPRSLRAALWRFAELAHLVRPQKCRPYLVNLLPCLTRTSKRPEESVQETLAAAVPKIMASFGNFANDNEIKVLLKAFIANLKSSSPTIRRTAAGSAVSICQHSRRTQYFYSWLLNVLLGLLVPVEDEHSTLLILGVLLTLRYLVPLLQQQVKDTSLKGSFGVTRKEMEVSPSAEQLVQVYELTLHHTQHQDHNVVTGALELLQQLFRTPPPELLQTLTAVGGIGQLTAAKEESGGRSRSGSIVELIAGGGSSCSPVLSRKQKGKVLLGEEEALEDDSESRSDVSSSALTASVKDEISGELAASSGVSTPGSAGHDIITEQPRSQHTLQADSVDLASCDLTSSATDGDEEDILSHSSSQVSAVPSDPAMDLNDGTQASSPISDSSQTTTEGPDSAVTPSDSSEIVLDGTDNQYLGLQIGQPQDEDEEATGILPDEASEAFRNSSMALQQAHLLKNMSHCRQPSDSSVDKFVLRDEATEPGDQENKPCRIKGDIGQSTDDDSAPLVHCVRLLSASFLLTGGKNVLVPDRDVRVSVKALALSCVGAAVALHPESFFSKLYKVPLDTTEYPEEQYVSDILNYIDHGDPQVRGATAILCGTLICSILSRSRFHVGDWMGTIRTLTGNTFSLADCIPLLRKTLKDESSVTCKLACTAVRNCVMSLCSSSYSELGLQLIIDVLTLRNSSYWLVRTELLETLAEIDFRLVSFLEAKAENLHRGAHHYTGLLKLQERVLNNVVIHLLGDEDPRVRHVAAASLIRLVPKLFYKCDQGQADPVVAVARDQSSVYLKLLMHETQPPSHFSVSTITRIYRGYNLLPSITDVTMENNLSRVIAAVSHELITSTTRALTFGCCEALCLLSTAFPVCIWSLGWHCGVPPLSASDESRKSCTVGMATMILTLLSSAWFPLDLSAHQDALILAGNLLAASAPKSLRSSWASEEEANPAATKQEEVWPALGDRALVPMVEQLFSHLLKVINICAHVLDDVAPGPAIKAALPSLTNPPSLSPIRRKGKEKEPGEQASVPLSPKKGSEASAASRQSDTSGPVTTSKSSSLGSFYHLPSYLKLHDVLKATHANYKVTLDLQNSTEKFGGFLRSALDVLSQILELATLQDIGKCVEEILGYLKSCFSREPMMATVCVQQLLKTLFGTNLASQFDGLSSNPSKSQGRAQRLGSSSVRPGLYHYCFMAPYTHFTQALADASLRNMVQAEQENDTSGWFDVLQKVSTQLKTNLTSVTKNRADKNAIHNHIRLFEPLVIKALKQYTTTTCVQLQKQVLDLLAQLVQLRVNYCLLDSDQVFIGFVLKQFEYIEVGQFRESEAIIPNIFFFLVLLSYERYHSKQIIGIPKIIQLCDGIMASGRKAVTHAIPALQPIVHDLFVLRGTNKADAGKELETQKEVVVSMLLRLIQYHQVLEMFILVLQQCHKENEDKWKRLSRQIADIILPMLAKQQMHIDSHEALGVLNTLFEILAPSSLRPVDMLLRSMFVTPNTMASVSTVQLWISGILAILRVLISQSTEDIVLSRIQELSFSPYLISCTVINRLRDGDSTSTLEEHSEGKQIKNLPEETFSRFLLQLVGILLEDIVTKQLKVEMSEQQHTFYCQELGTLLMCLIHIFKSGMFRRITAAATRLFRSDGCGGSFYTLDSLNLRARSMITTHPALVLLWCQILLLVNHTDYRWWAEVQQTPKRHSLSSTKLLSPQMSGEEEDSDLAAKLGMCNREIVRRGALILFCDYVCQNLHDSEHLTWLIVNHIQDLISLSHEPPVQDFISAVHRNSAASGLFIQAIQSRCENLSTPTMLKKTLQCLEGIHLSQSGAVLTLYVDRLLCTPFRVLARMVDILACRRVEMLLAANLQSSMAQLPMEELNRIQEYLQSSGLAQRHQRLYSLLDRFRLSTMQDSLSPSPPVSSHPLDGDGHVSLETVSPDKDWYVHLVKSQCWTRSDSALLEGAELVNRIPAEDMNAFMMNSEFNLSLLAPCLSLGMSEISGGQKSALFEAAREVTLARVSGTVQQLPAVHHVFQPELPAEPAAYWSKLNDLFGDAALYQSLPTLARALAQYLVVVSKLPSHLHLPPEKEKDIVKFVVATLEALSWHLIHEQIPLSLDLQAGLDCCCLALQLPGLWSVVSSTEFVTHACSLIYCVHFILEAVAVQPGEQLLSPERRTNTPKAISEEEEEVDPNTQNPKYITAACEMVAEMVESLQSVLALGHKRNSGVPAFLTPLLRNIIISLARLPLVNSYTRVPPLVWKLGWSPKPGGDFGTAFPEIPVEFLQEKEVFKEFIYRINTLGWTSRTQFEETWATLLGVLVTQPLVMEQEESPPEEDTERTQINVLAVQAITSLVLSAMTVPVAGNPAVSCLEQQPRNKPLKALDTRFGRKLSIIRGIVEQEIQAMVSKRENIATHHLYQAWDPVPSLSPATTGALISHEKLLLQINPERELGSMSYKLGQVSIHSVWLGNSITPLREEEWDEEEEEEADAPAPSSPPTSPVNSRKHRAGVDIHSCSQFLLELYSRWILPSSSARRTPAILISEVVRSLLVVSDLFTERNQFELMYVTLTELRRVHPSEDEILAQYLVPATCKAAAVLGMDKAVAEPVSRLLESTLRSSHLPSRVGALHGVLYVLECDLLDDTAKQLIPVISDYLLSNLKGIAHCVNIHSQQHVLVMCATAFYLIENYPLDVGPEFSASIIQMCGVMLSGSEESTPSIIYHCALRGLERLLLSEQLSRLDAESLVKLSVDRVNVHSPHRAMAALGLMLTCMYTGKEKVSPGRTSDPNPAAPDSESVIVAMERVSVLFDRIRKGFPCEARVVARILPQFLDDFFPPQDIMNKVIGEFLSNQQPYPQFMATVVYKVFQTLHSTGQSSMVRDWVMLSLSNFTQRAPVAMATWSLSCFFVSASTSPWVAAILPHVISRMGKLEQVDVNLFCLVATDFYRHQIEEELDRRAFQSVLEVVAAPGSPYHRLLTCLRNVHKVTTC
Pf apPOL block = Pf-apPOL DNA polymerase inhibition | hit rate 0.25% among 210,000 | AID 1794808 | Recombinant Pf-apPOL, molecular beacon fluorescence, 1.5 h | inhibition, % at 10 µM
Active calls of the source: *. This is a sample that favours compounds with a hit; in the whole collection about 3.5% have one here. Cut-off read from the data, not from the text of the source: active = inhibition above about 50%; inactive = the rest.

How did O=C(C=NNc1ccccc1)Nc1ccccc1C(=O)O do in these assays?
Pf apPOL block: 88*

How did CC(C)NC(=O)CN1C(=O)CC(c2cccc(Cl)c2)=Nc2cccnc21 do in these assays?
mHTT-CaM PPI inh: 5; Pf apPOL block: 1

Results for Cc1ccc(NC(=O)c2cc(N3C(=O)CCC3=O)ccc2Cl)cc1Cl ?
mHTT-CaM PPI inh: 2; Pf apPOL block: -9

What do the screens show for `CN(C)CCCN1c2ccccc2Sc2ccc(Cl)cc21`?
Pf apPOL block: 10

Results for Cc1ccc(S(=O)(=O)NCCC2CCN(C(=O)c3ccccc3)CC2)cc1 ?
mHTT-CaM PPI inh: 46; Pf apPOL block: 3

How did CN(C)c1cccc(C(=O)N2CCC(n3cnc4ccc(F)cc43)CC2)c1 do in these assays?
mHTT-CaM PPI inh: 51*; Pf apPOL block: -3

How did CCCc1sc(NC(=O)c2cc(OC)c(OC)c(OC)c2)nc1-c1ccc(OC)c(OC)c1 do in these assays?
mHTT-CaM PPI inh: 55*; Pf apPOL block: -1

How did COc1nn(C)cc1C(=O)Nc1nnc(-c2ccco2)o1 do in these assays?
mHTT-CaM PPI inh: -5; Pf apPOL block: 0

What do the screens show for `CC(C)C1C(=O)N(Cc2cn(CC3CCCCC3)nn2)CCS(=O)(=O)N1Cc1ccc(-c2ccncc2)cc1` (centres undefined)?
mHTT-CaM PPI inh: 54*; Pf apPOL block: -2

Results for Cc1ccc([C@H]2C[C@H](O)[C@@H](n3cc(-c4ccc(F)cc4)nn3)CN2Cc2cccs2)cc1 ?
mHTT-CaM PPI inh: 8; Pf apPOL block: -3

How did CC(=O)N1CCCN(C(=O)Nc2ccccc2)CC1 do in these assays?
mHTT-CaM PPI inh: -1; Pf apPOL block: 4

Results for O=c1c(-c2ccccc2)c(O)nc2ccccn12 ?
Pf apPOL block: -1

How did COc1cccc(C2(O)CC(C(F)(F)F)=NN2C(=O)c2ccccc2[N+](=O)[O-])c1 (centres undefined) do in these assays?
mHTT-CaM PPI inh: 14; Pf apPOL block: -1

How did Cc1ccnc(NS(=O)(=O)c2ccc(NC(=O)CCCc3ccccc3)cc2)n1 do in these assays?
mHTT-CaM PPI inh: -4; Pf apPOL block: -20

Results for O=S(=O)(Nc1cccnc1)c1ccc2[nH]c3c(c2c1)CCCCC3 ?
mHTT-CaM PPI inh: 35; Pf apPOL block: -4

Results for CCOC(=O)c1c(NC(=O)Nc2ccc(C)cc2)sc2c1CCC(C)C2 (centres undefined) ?
Pf apPOL block: -5

Results for Cc1cccc(NC(=O)Cc2nc(-c3ccccc3)n[nH]2)c1 ?
mHTT-CaM PPI inh: 6; Pf apPOL block: -3

Results for O=c1c(-c2ccccc2)c1-c1ccccc1 ?
Pf apPOL block: -14

How did COc1cc(/C=C2\C(=O)NN(c3ccccc3)C2=O)cc(Cl)c1OC do in these assays?
mHTT-CaM PPI inh: 28; Pf apPOL block: -1

Results for O=C(CC1CCN(C(=O)c2ccccc2Cl)CC1)NCCc1c[nH]c2ccccc12 ?
mHTT-CaM PPI inh: 71*; Pf apPOL block: -5

What do the screens show for `O=C(Nc1ccc2c(c1)OCO2)C(=O)NC(c1ccccc1)c1ccccc1`?
mHTT-CaM PPI inh: -8; Pf apPOL block: -7

What do the screens show for `CNC(=O)CSc1ncc(-c2ccc(Br)cc2)n1Cc1ccccc1`?
mHTT-CaM PPI inh: 69*; Pf apPOL block: -8

Results for CCCC1(CO)CCCN1C(=O)c1nn(C)c2ccccc12 (centres undefined) ?
mHTT-CaM PPI inh: -2; Pf apPOL block: 1

Results for CN(C)C=Nc1c(C#N)cnn1-c1ncnc2sc(-c3ccccc3)cc12 ?
mHTT-CaM PPI inh: 82*; Pf apPOL block: -2

What do the screens show for `COc1cc(/C=C2\C(=O)ON=C2C)cc(Cl)c1OCc1ccc(C)cc1`?
mHTT-CaM PPI inh: 95*; Pf apPOL block: 0

What do the screens show for `O=C(Nc1ccc2c(c1)OCO2)C1CCCN(c2cn[nH]c(=O)c2)C1` (centres undefined)?
mHTT-CaM PPI inh: 63*; Pf apPOL block: -2

How did O=C1CC(c2ccccc2)CC2=C1C(c1cccc(F)c1)Nc1ccccc1N2 (centres undefined) do in these assays?
mHTT-CaM PPI inh: 9; Pf apPOL block: -5

How did CSc1ccccc1C(=O)N1CCC(n2cnc3cc(C(F)(F)F)ccc32)CC1 do in these assays?
mHTT-CaM PPI inh: 82*; Pf apPOL block: -15

How did COc1ccc(NC(=O)C(C)(c2ccccc2)c2ccccc2)cc1 do in these assays?
mHTT-CaM PPI inh: 0; Pf apPOL block: -1

What do the screens show for `Cc1nc(Nc2ccccn2)sc1C(=O)N1CCN(c2ccccc2F)CC1`?
mHTT-CaM PPI inh: 59*; Pf apPOL block: -8

How did CC1CCCCC12NC(=O)N(CC(=O)NC1CCCC1)C2=O (centres undefined) do in these assays?
mHTT-CaM PPI inh: -3; Pf apPOL block: -5

What do the screens show for `Cc1ccc(CN2CCCC(c3nc(-c4cnccn4)n[nH]3)C2)s1` (centres undefined)?
mHTT-CaM PPI inh: 27; Pf apPOL block: -2

What do the screens show for `CN(c1ccc(F)cc1)S(=O)(=O)c1ccc2[nH]cc(C(=O)O)c(=O)c2c1`?
mHTT-CaM PPI inh: 8; Pf apPOL block: -5

What do the screens show for `COc1ccc(C=C2Oc3c(ccc4c3CN(Cc3ccco3)CO4)C2=O)cc1OC`?
mHTT-CaM PPI inh: 58*; Pf apPOL block: -29

What do the screens show for `CCN(CC)c1cc(CNC(=O)Nc2cccc(OC)c2)ccn1`?
mHTT-CaM PPI inh: 0; Pf apPOL block: 1

How did COc1ccc(C(=O)Nc2cc(OC)cc3cccnc23)cc1 do in these assays?
mHTT-CaM PPI inh: -9; Pf apPOL block: 4

How did C=CCOc1ccc(/C=C2/SC(=Nc3ccccc3)NC2=O)cc1OC do in these assays?
mHTT-CaM PPI inh: 30; Pf apPOL block: -7

How did CCOC(=O)N1CCC2(CC1)N=C(c1ccccc1O)CC(c1cc(F)ccc1F)N2 (centres undefined) do in these assays?
mHTT-CaM PPI inh: 47; Pf apPOL block: -6

Results for Cc1nnc(NN=C(C(=O)O)C(=O)O)[nH]c1=O ?
mHTT-CaM PPI inh: 14

How did CCC(C)NC(=O)CN1C(=O)/C(=C/c2ccc(Cl)cc2)Sc2ccccc21 (centres undefined) do in these assays?
mHTT-CaM PPI inh: 2; Pf apPOL block: 4

How did COC(=O)[C@H](CC(C)C)N(CCc1cn(Cc2ccccc2)nn1)S(=O)(=O)c1ccc(F)cc1Br do in these assays?
mHTT-CaM PPI inh: 16; Pf apPOL block: -4

How did Cc1ccc(C2C=C(c3cccc(Br)c3)Nc3ncnn32)cc1 (centres undefined) do in these assays?
mHTT-CaM PPI inh: 14; Pf apPOL block: -8

What do the screens show for `COCCn1cc2c3c(cccc31)CN(C(=O)c1ccc(F)c(F)c1)CC2`?
mHTT-CaM PPI inh: 61*; Pf apPOL block: -2

How did COc1cccc(CN2C(=O)c3ccccc3CC2(C)C(=O)NCc2ccccc2OC)c1 (centres undefined) do in these assays?
mHTT-CaM PPI inh: 3; Pf apPOL block: -5

What do the screens show for `CCCNC(=O)c1cncc(-c2ccc(F)cc2F)c1`?
mHTT-CaM PPI inh: 12; Pf apPOL block: 62*

How did Cn1nc(C(=O)Nc2ccc3c(c2)CN(C(=O)C2CC2)CC3)ccc1=O do in these assays?
mHTT-CaM PPI inh: 0; Pf apPOL block: 3

Results for Cc1nc(-c2cccc(NC(=O)c3cccc([N+](=O)[O-])c3)c2)cs1 ?
mHTT-CaM PPI inh: 7; Pf apPOL block: -4

What do the screens show for `COc1ccc(-c2nnc(NC(=O)c3ccc(S(=O)(=O)N4CCOCC4)cc3)o2)cc1`?
mHTT-CaM PPI inh: 6; Pf apPOL block: -6

What do the screens show for `COCCCNC(=O)c1cc2c(s1)CCN(C(=O)c1ccccc1)C2`?
mHTT-CaM PPI inh: -6; Pf apPOL block: -2

Results for Cc1ccnc(NC(c2ccc3c(c2)OCO3)c2ccc3cccnc3c2O)c1 (centres undefined) ?
mHTT-CaM PPI inh: 99*; Pf apPOL block: 1
